Results on 28 molecules are retold here after PubChem BioAssay (NCATS).

Structures are written as SMILES. Records with an inconclusive call do not appear. Active and inactive are the calls of the source. Calls come from the whole dose curve; as a rule, active = well fitted curve in the direction sought with a large enough effect in the main read-out, with a control signal flat (not every such curve was filed as active); inconclusive = small, poorly fitted or top-dose-only effect, or effect the other way, or a change in a side signal; inactive = no such curve, though single readings can be large or run the other way.

The nature of this assay: qHTS Validation Assay to Find Inhibitors of Chronic Active B-Cell Receptor Signaling (AID 485345). The conditions noted are these: ABC-DLBCL cells, chronic BCR signaling reporter, CBG luciferase; series mostly up to 46.1 µM; activity change: at the top concentration. The text has this:
NIH Molecular Libraries Probe Production Network [MLPCN]
NIH Chemical Genomics Center [NCGC]
PI Name: Dr. R. Eric Davis
Diffuse large B-cell lymphoma (DLBCL) is the most common category of non-Hodgkin lymphoma, with ~20,000 new cases per year in the United States. DLBCL should be regarded as a collection of different neoplasms. Microarray gene expression analysis has defined two principal types of DLBCL, named for their similarity to normal B cell stages or activation states: a germinal center B-cell (GCB) type, and an activated B-cell (ABC) type. In ABC-DLBCL, a constitutive high-level activity of the NF-kappaB family of transcription factors has been observed (1) and NF-kappaB target genes are more highly expressed in ABC primary tumors than in GCB tumors. Functional studies have shown a constitutive high-level activity of the IkappaB (inhibitor of kappa-B) kinase (IKK) complex. […] Further analysis of DLBCL primary tumors for NF-kappaB target gene expression imply that although CARD11 is required for constitutive IKK activity in all ABC-DLBCL lines, mutations in CARD11 may be the root cause of IKK activation only in lines or tumors with such mutations. In other words, CARD11 mutations may explain NF-kappaB activation in only 10% of ABC-DLBCL cases. […] This process has been termed 'chronic active BCR signaling' (CABS).
The goal of this screen is to find small-molecule inhibitors of the CABS pathway found in ABC-DLBCL lines using a cell-based assay that measures IkappaBalpa stability, which has already been extensively validated in the OCI-Ly3 line (PubChem AID:445; REF: 4).
A cell-sensor assay for I-kappa-B-alpha stabilization has been developed. The assay uses green (CBG68) and red (CBR) emitting beetle luciferases [Chroma-GloTM developed by Promega Corp.] where the green luciferase is fused to IkappaBalpha and the red luciferase is present in its native state. Both luciferase genes are stably present in the TMD8 human ABC DLBCL cell line, but their expression is under the control of tetracycline-inducible promoters. Following the addition of doxycycline to induce expression of the luciferases, the green luminescence in control cultures rises only slowly because the CBG fusion partner IkappaBalpha is targeted by IKK activity for rapid degradation. In contrast, green luminescence rises rapidly in the presence of proteasome inhibitors or IKK inhibitors. The rise in red luminescence of CBR is not affected by proteasome or IKK inhibitors, and serves as normalization for cell number and nonspecific effects. Compounds were screened as a concentration-titration series that ranged from 46 uM to 3 nM.
NCGC Assay Protocol Summary:
Cells were seeded in 1536-well plates at 5000 cells/4uL in IMDM medium containing 0.5% FBS, w/o phenol red, 1% penicillin/streptomycin. Then, 23 nL of compounds or DMSO were delivered to each well using a pin tool. One uL 20ng/ml doxycycline was then dispensed into white solid 1536-well plates and the plates were incubated at 37C/5% C02 in a cell incubator for 4 hrs. Then 4 uL luminescent substrate mix (in-house prepared: 150 mM Tris-Cl, pH 7.6, 3 mM MgCl2, 1% Triton X-100, 5 mM DTT, 0.2 mM CoA, 0.15 mM ATP, 5 mM D-luciferin, final concentrations) was added to each well. The plate was incubated at r.t. for 10-15 min. The plates were measured on a ViewLux plate reader for green luminescence (540/20 nm filter) and red luminescence (618/8 nm filter). The green and red luminescent signals were corrected for red and green luminescence filter overlap using previously determined filter calibration constants (determined using the procedure outlined in the Promega Technical Manual; REF 4). The %Activity was determined from the ratio of corrected green/red luminescent values. MG132 were used as control. Green luminescent and ratio %Activity was determined by normalizing to the difference in signal between basal cells (0% Activity) and cells incubated with 10 uM of the proteasome inhibitor MG-132 (100% Activity). […]
In the case of `O=C(O)CCc1nc(-c2ccccc2)c(-c2ccccc2)o1`, the “activity change” value is 2.24% (inactive).
Same read-out and setting: under `CCN(CC)CCOC(=O)c1ccc(N)cc1` stands -4.38% (inactive); under `COc1ccccc1N1CCN(CCCNc2cc(=O)n(C)c(=O)n2C)CC1`, -3.05% (inactive).
On the same count and under the same terms, to `COc1cccc(-c2cc(=O)c3ccccc3o2)c1N` belongs -4.8% (inactive); to `CC(C)NCC(O)COc1cccc2[nH]ccc12` (stereo not drawn), -8.79% (inactive).
Turning to `CCN(CC)CCNC(=O)c1ccc(N)cc1`, the “activity change” value is 2.14% (inactive).
On the same count and under the same terms, to `O=C(NCCN1CCOCC1)c1ccc(Cl)cc1` belongs -4.81% (inactive); to `C[N+](C)(C)CC(=O)O`, 1.62% (inactive); to `CC(C)(C)c1ccc(C(O)CCCN2CCC(C(O)(c3ccccc3)c3ccccc3)CC2)cc1` (stereo not drawn), -5.18% (inactive).
Take `CCN1CCC[C@H]1CNC(=O)c1cc(S(N)(=O)=O)ccc1OC`: the “activity change” value is -8.94% (inactive).
Same read-out and setting: to `CCCCCN(C)CCC(O)(P(=O)(O)O)P(=O)(O)O` belongs -4.36% (inactive).
Still for that read-out and setting: under `CN(C)CCC(c1ccccc1)c1ccccn1` (stereo not drawn) stands 1.42% (inactive); under `NCCS`, -7.24% (inactive); under `CCCNC(=O)NS(=O)(=O)c1ccc(Cl)cc1`, 0.0046% (inactive).
Still for that read-out and setting: to `CC(=O)c1ccc(S(=O)(=O)NC(=O)NC2CCCCC2)cc1` belongs 0.172% (inactive).
For `C[N+](C)(C)CCCCCC[N+](C)(C)C`, the molecule was called inactive.
As for `O=C1NC(=O)C(c2ccccc2)(c2ccccc2)N1`, the “activity change” value is -2.19% (inactive).
Still for that read-out and setting: to `NC(N)=Nc1nc(CSCC/C(N)=N/S(N)(=O)=O)cs1` belongs -2.6% (inactive).
The same measure, in the same setting: to `O=C1NCC2(CCN(CCc3ccccc3)CC2)O1` belongs -13.9% (inactive); to `Clc1ccc(C(c2ccc(Cl)cc2)n2cc[n+](CC(OCc3ccc(Cl)cc3Cl)c3ccc(Cl)cc3Cl)c2)cc1` (stereo not drawn), -5.83% (inactive).
In the case of `Cc1cccc(C)c1OCC(C)N` (stereo not drawn), the “activity change” value is -4.54% (inactive).
As for `CC(=O)CCCCn1c(=O)c2c(ncn2C)n(C)c1=O`, the “activity change” value was -14.8% (inactive).
Same read-out and setting: to `Clc1ccc(Cn2c(CN3CCCC3)nc3ccccc32)cc1` belongs -8.76% (inactive).
Same read-out and setting: under `CCN(CC)C(=O)c1ccc(O)c(OC)c1` stands -1.97% (inactive).
The same measure, in the same setting: to `CCn1cc(C(=O)O)c(=O)c2ccc(C)nc21` belongs -1.66% (inactive).
With `CCCCC1C(=O)N(c2ccccc2)N(c2ccccc2)C1=O`, the “activity change” value is -5.31% (inactive).
The same measure, in the same setting: under `CC(=O)O[C@]1(C(C)=O)CC[C@H]2[C@@H]3C=C(Cl)C4=CC(=O)[C@@H]5C[C@@H]5[C@]4(C)[C@H]3CC[C@@]21C` stands -11.8% (inactive); under `CC(=O)N[C@@H](CS)C(=O)O`, -1.79% (inactive).
